Screening results as filed in PubChem.
An excerpt weighted towards active compounds, which were near 0.82% of everything screened.
RTF Ca sens inh: cardiac RTF calcium sensitivity inhibitors, primary screen, biochemical, IANBD-TnC fluorescence, EC70 calcium; Troponin I, cardiac muscle (Homo sapiens) + Troponin T, cardiac muscle (Homo sapiens) + …; IANBD-labeled cardiac RTF, Ca2+ fluorescence; hit rate 0.12% among 340,000; inhibition, % at 7.15 µM;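 active = inhibition above the mean inhibition of all tested compounds plus 3 SD, cut at about 17% in these data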;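 also: assay run at fixed EC70 calcium of 1.6 mM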
Keap1-Nrf2 PPI: Keap1-Nrf2 protein-protein interaction inhibitors, primary screen, biochemical, fluorescence polarization, single point. Kelch-like ECH-associated protein 1 (Homo sapiens), Q14145. Keap1 Kelch-Nrf2 peptide fluorescence polarization, 1536-well. inhibition, % at 9.4 µM. hit rate 0.15% among 340,000. AID 504523, 2011; in the data active = inhibition above about 12%;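 also: human Keap1 Kelch domain with fluorescein labeled Nrf2 9mer peptide probe; 0% = neutral control wells and 100% = peptide positive control; higher means more block of Keap1 binding to Nrf2 peptide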
Target sequence (Q14145 whole entry, looked up, the tested form may be a part): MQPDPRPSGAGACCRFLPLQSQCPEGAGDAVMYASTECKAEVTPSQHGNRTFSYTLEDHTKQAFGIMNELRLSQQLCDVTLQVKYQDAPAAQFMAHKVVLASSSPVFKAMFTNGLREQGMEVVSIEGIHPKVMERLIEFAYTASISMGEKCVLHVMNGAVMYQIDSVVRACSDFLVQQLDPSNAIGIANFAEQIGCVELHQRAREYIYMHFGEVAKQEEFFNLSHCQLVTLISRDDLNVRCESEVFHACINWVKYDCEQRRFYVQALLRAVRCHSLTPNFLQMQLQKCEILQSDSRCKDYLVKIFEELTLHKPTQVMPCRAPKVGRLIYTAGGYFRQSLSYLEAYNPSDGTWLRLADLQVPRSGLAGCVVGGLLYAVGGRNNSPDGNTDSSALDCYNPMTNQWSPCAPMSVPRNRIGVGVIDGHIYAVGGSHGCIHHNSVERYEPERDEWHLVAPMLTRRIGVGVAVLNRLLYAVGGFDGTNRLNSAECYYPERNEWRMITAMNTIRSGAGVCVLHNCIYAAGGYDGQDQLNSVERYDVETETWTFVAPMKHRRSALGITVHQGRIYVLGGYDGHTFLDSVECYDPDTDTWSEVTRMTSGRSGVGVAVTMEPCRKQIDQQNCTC
eLon inh: inhibitors of E. coli Lon protease, primary screen, biochemical, fluorescence polarization. purified E. coli Lon protease. inhibition, % at 7.94 µM. hit rate 0.42% among 360,000. AID 602123, 2011; in the data active = inhibition above about 13%, passing the limit was not always enough;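 also: 0% = enzyme with probe and DMSO and 100% = no enzyme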
cardiac RTF act: cardiac RTF calcium sensitivity activators, primary screen, biochemical, IANBD-TnC fluorescence, EC20 calcium; activation, % at 7.2 µM; hit rate 0.24% among 340,000; Troponin I, cardiac muscle (Homo sapiens) + Troponin T, cardiac muscle (Homo sapiens) + …; IANBD-labeled TnC RTF fluorescence at EC20 calcium; 0% EC20 calcium, 100% full calcium;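 active = activation above the mean over all tested compounds plus 3 SD, cut at about 30% in these data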;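 also: rise in fluorescence read as greater calcium sensitivity of cardiac thin filaments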
C-LANA FP: inhibitors of KSHV C-LANA binding to DNA, primary screen, biochemical, fluorescence polarization, FAM-LBS DNA, MBP-C-LANA, single point. inhibition, % at 9 µM. hit rate 0.078% among 340,000. Kaposi's sarcoma herpesvirus LANA C-terminal domain (residues 932-1162) DNA binding;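 active = highest replicate inhibition at or above 60% at 9 µM, even if other replicates fall short; inactive = all replicates below 60% inhibition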;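 also: 0% = neutral control wells and 100% = 4 µM acridine orange control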
Keap1 TSA: Keap1 Kelch domain binders by thermal stabilisation, dose response, biophysical, thermal shift, RT-PCR instrument, cherry-pick | hit rate 8% among 400 | delta Tm; hits give high values | max delta Tm, degrees C | shares compounds with Keap1-Nrf2 PPI; in the data active = max delta Tm above about 0.48 degrees C
eLon confirm: E. coli Lon protease inhibitor retest, confirmation, biochemical, fluorescence polarization; hit rate 31% among 1,400; shares compounds with eLon inh; inhibition, % at 7.94 µM; purified E. coli Lon; in the data active = inhibition above about 16%;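 also: 0% = enzyme with probe and DMSO and 100% = no enzyme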
* hit, by the source's call; i = inactive; x = no result given; + = active, no number.

SMILES | RTF Ca sens inh | Keap1-Nrf2 PPI | eLon inh | cardiac RTF act | C-LANA FP | eLon confirm | others
Cc1c(C(=O)NCc2ccc3c(c2)OCCO3)sc(=O)n1Cc1ccc(S(=O)(=O)N(C)C)cc1 | x | x | -2 | x | x | x
Cn1c(=O)c(N)c2c3c(c(Br)ccc31)C(=O)c1ccccc1-2 | i | 31* | + | + | 124* | + | Keap1 TSA=0.07
O=C1NC2=C(C(=O)CCC2)C(c2ccccc2Cl)N1 (stereo unspecified) | -22 | 1 | 2 | 19 | 0 | x
CCc1cc(=O)oc2cc(C)cc(OCC(=O)NC3CCN(Cc4ccccc4)CC3)c12 | -5 | 3 | -1 | -8 | 1 | x
COc1cccc(C(=O)NCc2ccc3c(c2)cc(C)n3C)c1 | -4 | 6 | 31* | 8 | 1 | 16
CCn1cc([N+](=O)[O-])c(C(=O)Nc2ccn(C34CC5CC(CC(C5)C3)C4)n2)n1 | -11 | -2 | 8 | 3 | 2 | x
Cc1cccc(NC(=O)Nc2ccccc2)n1 | 12 | 0 | 10 | -7 | -2 | x
O=C(COc1ccc(F)cc1)Nc1nc(-c2ccccn2)cs1 | -6 | 2 | 19* | -1 | 0 | -10
Cc1cc(C)c2c(SC(C)C)nc(N)nc2n1 | -61 | 23* | -5 | 47* | 14 | x | Keap1 TSA=-0.18
CNC(=O)c1ccc(CN(C)C(=O)c2cccc(S(=O)(=O)N3CCc4ccccc4C3)c2)cc1 | x | x | -14 | x | x | x
CC1CCC/C(=C\Nc2ccc(O)cc2)C1=O (stereo unspecified) | -7 | -2 | 8 | 5 | -3 | x
CCOc1ccc2noc3c2c1C(=O)c1ccccc1-3 | i | 21* | + | + | 52 | + | Keap1 TSA=-0.03
CC[C@@]1(O)C(=O)OCc2c1cc1n(c2=O)Cc2cc3c(CN(C)C)c(O)ccc3nc2-1 | -222 | 78* | + | 221* | 131* | + | Keap1 TSA=-0.08
O=c1ccc2cc3c4c(c2o1)CCCN4CCC3 | -245 | 38* | 80* | 129* | 46 | 22* | Keap1 TSA=-0.17
O=C1C2ON(c3ccccc3)C(c3ccccn3)C2C(=O)N1c1ccc(Br)cc1 (stereo unspecified) | 2 | -3 | 15* | -1 | 2 | 12
O=C(NC1CCCC1)c1cccc2c1C(=O)c1ccc(N3CCCCC3)cc1S2(=O)=O | -4 | 3 | -22 | 4 | 23 | x
O=C(OCN1C(=O)c2ccccc2C1=O)C1CCCCC1 | -9 | 1 | 2 | -6 | 0 | x
CCCCOc1[nH]c2nc(-c3ccco3)n(Cc3ccco3)c(=N)c2c1C#N | -36 | 16* | 51* | 22 | 36 | 10 | Keap1 TSA=0.23
COc1cc2c(cc1OC)-c1cc3ccc4c(c3c[n+]1CC2)OCO4 | -77 | 5 | 156* | 54* | 43 | 106*
O=C(C1=C(O)C(=O)N(c2nccs2)C1c1ccccc1)c1cc2ccccc2o1 (stereo unspecified) | -86 | 42* | + | 34* | 37 | 197* | Keap1 TSA=-0.1
Nc1nonc1C(=O)NCCNC(=O)c1cccc(Cl)c1 | -1 | -1 | 5 | -9 | -1 | x
COc1ccc(-c2nn(Cc3ccccc3)cc2C(=O)N2CCN(c3ncccn3)CC2)cc1OC | 3 | 0 | -23 | 0 | -1 | x
O=C(Nc1ccc(F)cc1)c1cc(-c2ccncc2)nc2c(Cl)cccc12 | -1 | 0 | -3 | -3 | 2 | x
CCOc1ccccc1N1CCN(Cc2ccc(Br)s2)CC1 | -4 | 1 | 28* | 1 | 1 | 11
CCN1CC=C2C(C#N)=C(N)C(C#N)(C#N)C(CCc3ccccc3)C2C1 (stereo unspecified) | -41 | 22* | 27* | 35* | 54 | 21* | Keap1 TSA=-0.04
SMILES | RTF Ca sens inh | Keap1-Nrf2 PPI | eLon inh | cardiac RTF act | C-LANA FP | eLon confirm | others
Cc1ccc(O)c(C(=O)c2cc(C#N)c(=O)n(-c3c(C)n(C)n(-c4ccccc4)c3=O)c2)c1 | -9 | -9 | -46 | 5 | 4 | x
CCCCNc1c2c3c(cccc3n(C)c1=O)C(=O)c1ccccc1-2 | i | 58* | 188* | + | 71* | 101* | Keap1 TSA=0.25
CC1(C)CC(=O)C2=C(C1)Nc1ccccc1NC2c1ccc(F)cc1 (stereo unspecified) | -3 | 4 | 3 | -5 | 4 | x
Cn1c(=O)[nH]c(=O)c2c1nc(NCc1ccccc1)n2Cc1ccc(F)cc1 | -1 | 3 | 6 | -10 | -2 | x
COc1ccc(S(=O)(=O)N2CN(Cc3ccco3)c3nc4ccccc4nc32)cc1 | -32 | -6 | 28* | 20 | 0 | -11
O=C1c2ccccc2C(=O)c2c1cccc2N1CCCC1 | 7 | -3 | 2 | 2 | 0 | x
CC(C)=C(C#N)c1nc2ccccc2s1 | -11 | -5 | -51 | 1 | 2 | x
COc1ccc(Cc2nnc(NC(=O)c3ccccc3F)s2)cc1 | 9 | -1 | 7 | -2 | -1 | x
COc1cccc(OC)c1C(=O)NNC(=O)c1cccc(COc2ccc3c(c2)CCC3)c1 | -4 | -1 | 15* | 12 | 1 | -1
CC(=O)/C(C[N+]1(C)CCCCC1)=N\O | -1 | -5 | 23* | 12 | -2 | -2
c1cc(-c2ccsc2)n2ccnc2c1 | x | x | 4 | x | x | x
COCCCn1c(=NC(C)=O)c(C#N)cc2c(=O)n3cccc(C)c3nc21 | x | x | -8 | x | x | x
O=C(NCc1ccc(Br)cc1)OC1CC2CC1[C@H]1CCCCN1C2=O (stereo partly specified) | x | x | 4 | x | x | x
CCc1ccc(NC(=O)c2cc(C)no2)cc1 | -3 | 5 | -10 | -1 | 0 | x
COc1ccc2nc(-c3ccco3)c(-c3ccco3)nc2c1 | 8 | 2 | 19* | -13 | 17 | -7
COc1ccc(N=Nc2nc3ccc(Br)cc3n2C)cc1 | -272 | 48* | + | 132* | 70* | 92* | Keap1 TSA=-0.14
O=C(CSc1nccn(-c2cccc(F)c2)c1=O)Nc1ccc(Cl)cc1F | -30 | -5 | 10 | 0 | 2 | x
CCc1ccc2c(COC(=O)C3CSC4(C)CCC(=O)N34)cc(=O)oc2c1 (stereo unspecified) | -12 | -5 | 6 | -2 | 0 | x
O=C1c2ccccc2-c2onc3ccc(NCc4ccco4)c1c23 | i | 19* | 128* | 715* | 64 | 118* | Keap1 TSA=0.37
